According to PubChem BioAssay:
Calls of active or inactive are those of the source.

Experiments:
[1] = small molecules captured by biotinylated probe aFSTL3 – biochemical, small-molecule microarray, fluorescence 635/667, stem cell growth factor project, primary screen (AID 1064); conditions: higher = more signal;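 further: measures binding of the biotinylated anti-FSTL3 antibody to printed compounds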
[2] = binders from COS7 lysate, DM2A8 probe, primary screen, torsin A project, cell lysate, small-molecule microarray, fluorescence 635/667 (AID 1065); conditions: higher = more signal, COS7 lysate expressing mutant human TOR1A
[3] = small molecules captured by biotinylated probe aFGF2 – biochemical, small-molecule microarray, fluorescence 635/667, stem cell growth factor project, primary screen (AID 1067); conditions: higher = more signal;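 further: measures binding of biotinylated aFGF2 protein to printed compounds on slides; z-score merges feature fluorescence and signal-to-noise across triplicate slides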
[4] = small molecules captured by biotinylated probe aFGF10 – biochemical, small-molecule microarray, fluorescence 635/667, stem cell growth factor project, primary screen (AID 1071); conditions: higher = more signal;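 further: score merges 667 nm spot intensity and signal to noise from triplicate slides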
[5] = biological target: Neurogenic locus notch homolog protein 2 (Homo sapiens) (UniProt Q04721); experiment: small molecules binding Notch2 protein – biochemical, small-molecule microarray, 635 nm fluorescence, stem cell growth factors, primary screen (AID 1073); conditions: higher = more signal
Neurogenic locus notch homolog protein 2 (Homo sapiens), sequence (Q04721 whole entry, looked up, canonical isoform): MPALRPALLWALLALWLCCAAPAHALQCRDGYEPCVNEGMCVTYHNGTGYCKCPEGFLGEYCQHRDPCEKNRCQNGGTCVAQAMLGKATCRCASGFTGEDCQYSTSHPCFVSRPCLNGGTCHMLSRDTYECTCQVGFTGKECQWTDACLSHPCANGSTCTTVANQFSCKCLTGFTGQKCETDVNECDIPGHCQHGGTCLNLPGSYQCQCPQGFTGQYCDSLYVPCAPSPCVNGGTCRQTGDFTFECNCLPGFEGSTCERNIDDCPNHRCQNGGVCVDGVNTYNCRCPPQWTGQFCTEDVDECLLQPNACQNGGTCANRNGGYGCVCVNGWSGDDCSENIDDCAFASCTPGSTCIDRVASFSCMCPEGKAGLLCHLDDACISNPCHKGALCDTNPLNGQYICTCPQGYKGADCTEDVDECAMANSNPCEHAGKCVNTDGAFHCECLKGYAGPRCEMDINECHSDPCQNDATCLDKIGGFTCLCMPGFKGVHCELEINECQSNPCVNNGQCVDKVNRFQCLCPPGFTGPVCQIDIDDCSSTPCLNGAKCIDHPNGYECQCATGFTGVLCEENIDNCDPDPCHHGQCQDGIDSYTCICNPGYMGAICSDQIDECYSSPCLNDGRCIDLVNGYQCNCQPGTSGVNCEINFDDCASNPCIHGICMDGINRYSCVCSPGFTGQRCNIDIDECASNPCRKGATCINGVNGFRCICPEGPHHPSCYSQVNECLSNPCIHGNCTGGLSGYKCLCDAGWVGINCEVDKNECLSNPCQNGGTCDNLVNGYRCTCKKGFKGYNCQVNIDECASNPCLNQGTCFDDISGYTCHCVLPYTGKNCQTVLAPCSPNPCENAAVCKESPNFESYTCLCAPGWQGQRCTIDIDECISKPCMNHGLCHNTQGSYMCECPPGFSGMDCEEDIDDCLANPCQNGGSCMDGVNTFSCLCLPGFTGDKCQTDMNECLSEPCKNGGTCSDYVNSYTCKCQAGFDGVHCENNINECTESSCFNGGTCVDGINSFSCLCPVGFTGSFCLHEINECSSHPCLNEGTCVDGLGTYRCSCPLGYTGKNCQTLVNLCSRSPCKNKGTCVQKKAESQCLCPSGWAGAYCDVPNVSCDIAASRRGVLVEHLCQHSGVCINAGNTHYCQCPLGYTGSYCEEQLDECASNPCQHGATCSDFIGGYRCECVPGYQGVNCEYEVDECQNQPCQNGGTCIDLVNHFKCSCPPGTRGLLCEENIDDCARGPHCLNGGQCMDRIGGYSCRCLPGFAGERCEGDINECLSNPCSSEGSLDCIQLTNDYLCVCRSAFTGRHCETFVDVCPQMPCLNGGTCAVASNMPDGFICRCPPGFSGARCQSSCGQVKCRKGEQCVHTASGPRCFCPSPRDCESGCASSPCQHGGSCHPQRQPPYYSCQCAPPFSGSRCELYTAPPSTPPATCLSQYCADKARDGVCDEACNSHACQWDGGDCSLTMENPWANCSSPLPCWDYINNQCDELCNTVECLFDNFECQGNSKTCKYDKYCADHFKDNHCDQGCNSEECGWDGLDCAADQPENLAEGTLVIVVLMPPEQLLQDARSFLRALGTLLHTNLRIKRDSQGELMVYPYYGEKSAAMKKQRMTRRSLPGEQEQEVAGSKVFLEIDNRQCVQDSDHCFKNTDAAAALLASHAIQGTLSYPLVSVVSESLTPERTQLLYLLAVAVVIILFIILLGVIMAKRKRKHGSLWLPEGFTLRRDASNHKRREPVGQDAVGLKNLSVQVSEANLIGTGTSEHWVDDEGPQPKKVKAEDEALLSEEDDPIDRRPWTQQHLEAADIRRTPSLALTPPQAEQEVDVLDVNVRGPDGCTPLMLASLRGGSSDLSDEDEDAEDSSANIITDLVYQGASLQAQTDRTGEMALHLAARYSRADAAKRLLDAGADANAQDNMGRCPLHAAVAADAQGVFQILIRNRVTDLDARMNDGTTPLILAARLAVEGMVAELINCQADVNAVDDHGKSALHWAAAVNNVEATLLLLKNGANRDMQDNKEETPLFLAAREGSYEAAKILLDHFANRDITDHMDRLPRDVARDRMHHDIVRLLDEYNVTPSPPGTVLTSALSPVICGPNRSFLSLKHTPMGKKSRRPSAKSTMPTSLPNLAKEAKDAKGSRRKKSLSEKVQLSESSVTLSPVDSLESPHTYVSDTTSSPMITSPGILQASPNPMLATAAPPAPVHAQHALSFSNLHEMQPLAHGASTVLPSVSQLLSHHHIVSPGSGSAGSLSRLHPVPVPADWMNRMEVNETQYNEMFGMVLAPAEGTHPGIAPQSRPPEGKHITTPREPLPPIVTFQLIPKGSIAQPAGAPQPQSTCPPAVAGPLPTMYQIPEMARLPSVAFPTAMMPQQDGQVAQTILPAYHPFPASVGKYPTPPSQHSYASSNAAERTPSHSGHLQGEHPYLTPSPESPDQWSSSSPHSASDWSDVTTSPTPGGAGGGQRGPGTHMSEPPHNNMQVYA

[6] = biological target: Pro-neuregulin-1, membrane-bound isoform (Homo sapiens) (UniProt Q02297); experiment: small molecules binding neuregulin-1 protein – biochemical, small-molecule microarray, fluorescence 635/667, psychiatric disease protein project, primary screen (AID 1075); conditions: NRG1 binding, 635 nm fluorescence, higher = more signal;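 further: score combines 667 nm spot fluorescence with signal to noise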
Pro-neuregulin-1, membrane-bound isoform (Homo sapiens), sequence (Q02297 whole entry, looked up, the tested form may be a part, canonical isoform): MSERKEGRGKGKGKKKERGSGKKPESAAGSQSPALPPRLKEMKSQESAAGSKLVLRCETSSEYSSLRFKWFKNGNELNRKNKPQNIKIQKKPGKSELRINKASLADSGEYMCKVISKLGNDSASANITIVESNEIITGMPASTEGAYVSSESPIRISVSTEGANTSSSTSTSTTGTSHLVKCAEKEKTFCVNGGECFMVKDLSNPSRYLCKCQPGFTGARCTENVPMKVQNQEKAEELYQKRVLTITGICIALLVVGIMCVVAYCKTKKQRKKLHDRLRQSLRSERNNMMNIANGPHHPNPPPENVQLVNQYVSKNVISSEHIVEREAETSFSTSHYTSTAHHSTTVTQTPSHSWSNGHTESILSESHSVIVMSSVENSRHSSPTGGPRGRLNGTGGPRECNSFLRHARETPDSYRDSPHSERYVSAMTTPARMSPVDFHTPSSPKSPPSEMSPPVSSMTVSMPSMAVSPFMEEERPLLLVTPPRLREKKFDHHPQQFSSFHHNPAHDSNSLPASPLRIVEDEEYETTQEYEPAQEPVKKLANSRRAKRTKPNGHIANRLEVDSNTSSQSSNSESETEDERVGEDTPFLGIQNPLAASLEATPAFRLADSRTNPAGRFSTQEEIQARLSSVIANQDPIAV

[7] = tested on: Neuregulin-1 EGF-like domain; experiment: small molecules binding NRG1 EGF domain – biochemical, small-molecule microarray, 635 nm fluorescence, primary screen (AID 1081); conditions: higher = more signal;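 further: binding of the protein to compounds printed on small-molecule microarray slides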
[8] = FRG1 expression reporter modulators in myotubes – cell-based, C2C12 myotubes, firefly/Renilla luciferase, luminescence, FRG1 inhibition for FSHD, primary screen (AID 1084); conditions: FRG1 promoter luciferase, higher = more signal, called active from +8 up or from −8 down
[9] = small molecules captured by biotinylated probe aFST – biochemical, small-molecule microarray, fluorescence 635/667, stem cell growth factor project, primary screen (AID 1086); conditions: higher = more signal;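 further: score merges 667 nm fluorescence with signal-to-noise of each printed compound spot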
[10] = binders of probe aHhip on microarray, primary screen, stem cell growth factor project, biochemical, small-molecule microarray, fluorescence 635/667 (AID 1087); conditions: higher = more signal;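 further: score merges spot fluorescence at 667nm with spot signal to noise ratio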

Structure (SMILES)	composite z-score [1]	composite z-score [2]	composite z-score [3]	composite z-score [4]	composite z-score [5]	composite z-score [6]	composite z-score [7]	z-score [8]	composite z-score [9]	composite z-score [10]
CC(=O)NCCCC[C@@H]1NC(=O)[C@@H]2C[C@H](C(=O)NCCCCCN)[C@H](c3cccc(OCCO)c3)N2C1=O	-0.0173	1.92	0.0322	0.742	0.542	1.7	1.01	0.301 (inactive)	0.268	-0.245
CCCNC(=O)[C@@]1(Sc2ccc(C)cc2)CC(=O)N(C2Cc3ccccc3C2)[C@@H]1c1ccc(CO)cc1I	0.427	0.31	-0.103	0.0119	-0.445	0.917	1.01	-0.653 (inactive)	-0.227	0.0505
[N-]=[N+]=NCc1ccccc1[C@H]1OC(c2ccc(OCCCO)cc2)=N[C@@]1(Cc1ccccc1N=[N+]=[N-])C(=O)NCC(O)CO (stereo not given in full)	-0.0235	0.651	0.0342	0.867	1.24	1.68	1.13	1.5 (inactive)	1.43	-0.31
Cc1ccc(S[C@]2(C(=O)NC(C)C)CC(=O)N(Cc3cc(C(F)(F)F)cc(C(F)(F)F)c3)[C@@H]2c2ccc(CO)cc2)cc1	0.0795	-0.662	-0.145	-0.898	-1.08	0.624	0.644	0.237 (inactive)	-0.803	-0.236
COCC(=C=CC[C@H](O)c1ccccc1OCCO)C[C@H](O)c1ccccn1	-0.109	-0.169	-0.128	0.4	-0.548	-0.409	0.0876	-0.996 (inactive)	0.0547	-0.0994
C=C[C@@H](OC)[C@H](OC(=O)Nc1ccc(OC)cc1)c1ccc(O)c(F)c1	-0.122	1.6	-0.142	-0.528	-1.25	0.749	1.15	3.87 (inactive)	-0.39	-0.0994
CCCCN1CC=CC23O[C@@H]4/C=C\CCCOC(=O)C4[C@H]2C(=O)N(CCO)[C@@H]3C1=O (stereo not given in full)	0.33	-1.37	-0.19	-0.615	-0.913	0.441	1.61	-0.0657 (inactive)	-1	-0.271
COc1ccc(C(=O)Nc2ccc(CN3C(=O)[C@]4(O[C@H](CC(=O)N5Cc6ccccc6C[C@H]5CO)[C@@H]([Si](C)(C)c5ccc(OC)cc5)[C@@H]4C)c4ccccc43)cc2)cc1	-0.402	0.716	-0.0785	0.357	0.397	1.48	0.95	-1.89 (inactive)	0.0491	-0.0618
C=CCNC(=O)[C@H]1[C@@H]2C(=O)O[C@@H](c3ccccc3)[C@@H](c3ccccc3)N2[C@@H](c2ccccc2OCCO)[C@]12C(=O)N(C(=O)OCCOC)c1ccc(C#CC3(O)CCCCCC3)cc12	-0.192	0.281	0.0376	0.434	0.776	1.04	1.2	-2.54 (inactive)	0.339	0.0176
COC(=O)[C@@]1(Cc2ccc(F)cc2)[C@H]2c3cc(C(=O)N(C)C)n(Cc4ccc(OC(F)(F)F)cc4)c3C[C@H]2CN1C(=O)c1ccccc1	-0.252	0.34	-0.12	0.369	0.708	0.109	0.429	0.306 (inactive)	0.402	-0.305
C[N+](C)(C)CCCCCCNC(=O)[C@@H]1C[C@@H]2C(=O)N3CCC[C@H]3C(=O)N2[C@@H]1c1ccc(O)cc1	-0.138	1.74	-0.0788	0.571	0.43	0.317	1.34	3.36 (inactive)	0.648	0.21
CC(C)[Si]1(C(C)C)OCc2cc(-c3ccc(-c4ccc(Cl)c(Cl)c4)o3)nc(-c3ccccc3)c21	0.695	-0.464	-0.147	-0.818	-1.65	0.314	-0.914	-0.358 (inactive)	-0.774	-0.134
CCCC=C(CCC)[C@@H](NP(=O)(c1ccccc1)c1ccccc1)c1ccc(-c2ccccc2)cc1	0.0517	0.887	0.112	0.704	1.57	1.19	1.14	-2.1 (inactive)	1.14	0.172
COCCOC(=O)N1C(=O)[C@@]2(c3ccccc31)[C@H](C(=O)NC[C@H](O)c1ccccc1)[C@H]1C(=O)O[C@H](c3ccccc3)[C@H](c3ccccc3)N1[C@@H]2c1ccc(O)cc1	-0.19	0.23	0.0017	0.941	1.55	0.57	1.25	-0.677 (inactive)	0.839	0.689
COCCCNC(=O)[C@@H]1c2ccccc2C(=O)N(C(C)C)[C@H]1c1ccc(CO)cc1	0.312	0.355	-0.051	-0.373	0.0446	0.576	0.763	-0.215 (inactive)	0.0241	-0.249
CS(=O)(=O)CCOC(=O)C1=CC(CCCO)=CC(c2ccc(CN3CCCC3)cc2)N(Cc2sc3ccccc3c2Cl)C=C1C(=O)OCCS(C)(=O)=O (stereo not given)	0.0681	2.14	0.198	1.3	1.62	2.16	1.22	0.168 (inactive)	0.888	0.0053
COCCOC(=O)N1C(=O)[C@@]2(c3ccccc31)[C@H](c1ccc(O)cc1)N1[C@H](c3ccccc3)[C@H](c3ccccc3)OC(=O)[C@H]1[C@@H]2C(=O)N1CCN(c2ncccn2)CC1	-0.224	0.23	0.0019	0.644	0.618	0.647	1.07	-1.27 (inactive)	-0.165	-0.0903

Structure (SMILES)	composite z-score [1]	composite z-score [2]	composite z-score [3]	composite z-score [4]	composite z-score [5]	composite z-score [6]	composite z-score [7]	z-score [8]	composite z-score [9]	composite z-score [10]
CCOC(=O)C[C@H]1[C@H](OC(=O)c2ccc(C(=O)c3ccccc3)cc2)[C@@H](NC(=O)c2ccc3ccccc3n2)c2cc(OCCCO)ccc2N1C(=O)Cc1ccc(OC)cc1	-0.379	0.123	-0.0807	0.289	0.599	0.252	-0.261	0.673 (inactive)	0.121	0.0501
Oc1ccc2cc[n+](Cc3cc4c(cc3Br)OCO4)cc2c1	0.254	0.0899	-0.0148	-0.903	-1.69	-0.614	0.565	0.985 (inactive)	-0.164	-0.236
C=CC[C@]1(C(=O)N2CCOCC2)COC(c2ccc(OCCCO)cc2)=N1	0.0944	1.47	0.075	-0.151	0.0759	1.52	1.39	0.683 (inactive)	0.219	-0.249
O[C@@H](Cc1ccccc1)[C@@H](/C=C/C1CC1)N(CC#Cc1ccccc1)Cc1ccccc1Br	1.53	-0.614	-0.157	-0.763	-0.836	-0.0422	-0.0401	-0.507 (inactive)	-0.221	-0.19
CCOC(=O)C1=C[C@@H](C(C)(C)C)N(S(=O)(=O)c2ccc(C)cc2)[C@H]1c1cccc2ccccc12	0.0905	-0.0282	-0.0724	0.0331	1.08	0.541	0.876	-4.42 (inactive)	0.692	-0.0296
C=CCC(OC(C)=O)[C@@H]1[C@@H](N(Cc2cc3ccccc3o2)C(=O)Cc2ccc(F)cc2)c2cc(OCCCO)ccc2N1C(=O)Cc1ccc2ccccc2c1 (stereo not given in full)	-0.367	-0.804	-0.017	-0.469	-0.665	-0.436	0.112	-1.47 (inactive)	0.0652	-0.306
CCCCNC(=O)c1ccc(C#CC(C)(C)C)c(OC(C)=O)c1	-0.769	0.212	-0.132	0.572	1.04	0.158	0.865	4.66 (inactive)	0.031	-0.0994
CCOC(=O)C[C@H]1[C@H](OC(=O)c2ccc(C(=O)c3ccccc3)cc2)[C@@H](NC(=O)c2ccc(-c3ccccc3)cc2)c2cc(OCCCO)ccc2N1C(=O)Cc1ccc(OC)cc1	-0.258	-0.0676	-0.0364	0.034	0.618	0.486	-0.228	-0.111 (inactive)	0.765	0.0976
COCC(=C=CC[C@H](O)c1ccc(OCCO)cc1)CCO	-0.144	1.12	-0.161	0.592	0.124	1.64	1.42	0.461 (inactive)	0.0418	-0.0618
[N-]=[N+]=Nc1ccccc1[C@H]1OC(c2ccc(OCCCO)cc2)=N[C@@]1(Cc1ccccc1)C(=O)NCCN1CCOCC1	0.701	0.584	0.178	1.19	1.65	1.96	1.39	0.0219 (inactive)	1.66	-0.106
C=CCNC(=O)[C@@H]1[C@H]2C(=O)O[C@H](c3ccccc3)[C@H](c3ccccc3)N2[C@H](c2ccc(OCCO)cc2)[C@@]12C(=O)N(C(=O)OCCOC)c1ccc(C#Cc3ccc(OC)cc3)cc12	-0.412	0.1	-0.126	0.0179	0.801	1.1	1.07	-0.309 (inactive)	0.267	-0.0955
COCCOC(=O)N1C(=O)[C@@]2(c3cc(C#CC4(O)CCCCCC4)ccc31)[C@H](c1ccc(O)cc1)N1[C@H](c3ccccc3)[C@H](c3ccccc3)OC(=O)[C@H]1[C@@H]2C(=O)N1CCN(c2ncccn2)CC1	-0.133	0.837	0.0702	0.292	0.895	1.33	1.24	0.821 (inactive)	0.756	0.132
COC(=O)[C@@]1(Cc2ccccc2)[C@H]2c3cc(C(=O)N(C)C)n(Cc4ccc(C)o4)c3C[C@H]2CN1C(=O)c1ccccc1	1.97	0.6	0.632	0.685	1.36	1.47	1.15	0.495 (inactive)	1.91	0.414
COC(=O)C1(CC(C)C)C=C2C(=C(c3ccccc3)C(=O)C2C)CN1 (stereo not given)	1.92	0.442	0.669	0.746	1.1	1.02	0.78	1.19 (inactive)	1.15	0.935
[N-]=[N+]=Nc1ccccc1C[C@@]1(C(=O)NCCN2CCOCC2)N=C(c2ccc(OCCCO)cc2)O[C@@H]1c1ccccc1N=[N+]=[N-]	0.59	0.639	-0.167	1.28	1.04	1.69	1.29	-2.04 (inactive)	0.98	0.122
NCCCCCNC(=O)[C@@H]1C[C@@H]2C(=O)N[C@@H](CCCCN)C(=O)N2[C@@H]1c1ccc(O)cc1	0.266	0.726	-0.0213	0.491	1.39	2.02	1.29	1.08 (inactive)	0.865	0.23
CO[C@H]1O[C@H](CO)[C@@H](OC(=O)Nc2ccc(Br)cc2)[C@@H]2OC(=O)[C@@H](Cc3ccccc3)C/C=C/C[C@H](Cc3ccccc3)C(=O)O[C@@H]12	-0.159	1.01	-0.07	0.79	1.15	1.25	1.09	0.147 (inactive)	0.0279	-0.0645
